Reference: ChEMBL document CHEMBL1961873, “Compounds: GSK PKIS; Assays: Nanosyn kinase panel” (2012)

Assays:
[1] = target: Sphingosine kinase 1 (Homo sapiens) (UniProt Q9NYA1); details: at 1 µM;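 note: mean SPHK1 inhibition value reported from the GSK PKIS kinase panel screen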
[2] = target: T1, Sphingosine kinase 2 (Homo sapiens) (UniProt Q9NRA0); details: at 0.1 µM
T1 sequence (whole entry): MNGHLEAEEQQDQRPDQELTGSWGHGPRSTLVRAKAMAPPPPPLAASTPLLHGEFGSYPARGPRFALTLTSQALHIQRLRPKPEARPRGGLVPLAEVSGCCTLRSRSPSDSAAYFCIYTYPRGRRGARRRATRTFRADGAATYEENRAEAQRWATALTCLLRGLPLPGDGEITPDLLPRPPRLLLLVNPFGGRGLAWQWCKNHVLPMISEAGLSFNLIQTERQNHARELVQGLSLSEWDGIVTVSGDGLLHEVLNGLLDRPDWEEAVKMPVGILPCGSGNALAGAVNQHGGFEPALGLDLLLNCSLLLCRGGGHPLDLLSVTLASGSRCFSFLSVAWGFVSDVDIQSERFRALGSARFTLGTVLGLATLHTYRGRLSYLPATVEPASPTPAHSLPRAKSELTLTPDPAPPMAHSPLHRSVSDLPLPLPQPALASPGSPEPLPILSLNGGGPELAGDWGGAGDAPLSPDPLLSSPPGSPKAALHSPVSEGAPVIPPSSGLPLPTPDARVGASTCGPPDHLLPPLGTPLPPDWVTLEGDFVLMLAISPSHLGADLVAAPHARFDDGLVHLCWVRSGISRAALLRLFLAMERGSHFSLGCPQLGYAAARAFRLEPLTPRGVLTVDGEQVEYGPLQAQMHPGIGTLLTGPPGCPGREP

[3] = target: T1, Sphingosine kinase 2 (Homo sapiens); details: at 1 µM
[4] = target: Casein kinase II subunit alpha (Homo sapiens) (UniProt P68400); details: at 0.1 µM
Sequence of Casein kinase II subunit alpha (Homo sapiens) (P68400 whole entry, looked up): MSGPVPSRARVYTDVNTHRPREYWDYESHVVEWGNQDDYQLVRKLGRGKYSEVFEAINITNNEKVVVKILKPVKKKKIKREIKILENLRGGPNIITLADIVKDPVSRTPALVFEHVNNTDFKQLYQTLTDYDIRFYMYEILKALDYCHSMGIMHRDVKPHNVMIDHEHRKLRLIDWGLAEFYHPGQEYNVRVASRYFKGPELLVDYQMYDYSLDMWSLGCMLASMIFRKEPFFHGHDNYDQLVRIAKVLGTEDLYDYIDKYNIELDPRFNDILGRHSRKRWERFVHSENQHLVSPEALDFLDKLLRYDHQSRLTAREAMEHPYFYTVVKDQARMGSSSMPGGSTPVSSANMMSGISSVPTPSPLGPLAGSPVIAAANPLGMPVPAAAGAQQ

[5] = target: Casein kinase II subunit alpha (Homo sapiens) (UniProt P68400); details: at 1 µM
[6] = target: T2, Inhibitor of nuclear factor kappa-B kinase subunit alpha (Homo sapiens) (UniProt O15111); details: at 0.1 µM
T2 sequence (whole entry): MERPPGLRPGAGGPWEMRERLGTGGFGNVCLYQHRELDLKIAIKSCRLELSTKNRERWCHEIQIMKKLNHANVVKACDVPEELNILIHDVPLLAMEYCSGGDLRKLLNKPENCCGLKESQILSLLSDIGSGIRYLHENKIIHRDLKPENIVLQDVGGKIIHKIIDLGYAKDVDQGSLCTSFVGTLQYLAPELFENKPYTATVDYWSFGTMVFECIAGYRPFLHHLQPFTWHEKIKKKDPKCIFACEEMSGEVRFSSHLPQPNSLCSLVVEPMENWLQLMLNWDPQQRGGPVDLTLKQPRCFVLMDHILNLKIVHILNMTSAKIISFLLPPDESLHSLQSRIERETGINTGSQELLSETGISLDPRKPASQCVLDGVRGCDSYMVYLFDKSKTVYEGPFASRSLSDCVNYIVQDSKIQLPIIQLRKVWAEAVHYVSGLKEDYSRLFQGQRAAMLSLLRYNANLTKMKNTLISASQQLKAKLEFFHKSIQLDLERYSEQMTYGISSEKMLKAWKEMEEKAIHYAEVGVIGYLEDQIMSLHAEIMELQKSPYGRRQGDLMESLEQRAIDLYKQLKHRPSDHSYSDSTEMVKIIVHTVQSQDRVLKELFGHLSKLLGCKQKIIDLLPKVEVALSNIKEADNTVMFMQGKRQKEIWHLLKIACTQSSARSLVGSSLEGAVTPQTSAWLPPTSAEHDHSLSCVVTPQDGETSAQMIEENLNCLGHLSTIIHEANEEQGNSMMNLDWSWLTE

[7] = target: T2, Inhibitor of nuclear factor kappa-B kinase subunit alpha (Homo sapiens); details: at 1 µM
[8] = target: T3, Inhibitor of nuclear factor kappa-B kinase subunit beta (Homo sapiens) (UniProt O14920); details: at 0.1 µM
T3 sequence (whole entry): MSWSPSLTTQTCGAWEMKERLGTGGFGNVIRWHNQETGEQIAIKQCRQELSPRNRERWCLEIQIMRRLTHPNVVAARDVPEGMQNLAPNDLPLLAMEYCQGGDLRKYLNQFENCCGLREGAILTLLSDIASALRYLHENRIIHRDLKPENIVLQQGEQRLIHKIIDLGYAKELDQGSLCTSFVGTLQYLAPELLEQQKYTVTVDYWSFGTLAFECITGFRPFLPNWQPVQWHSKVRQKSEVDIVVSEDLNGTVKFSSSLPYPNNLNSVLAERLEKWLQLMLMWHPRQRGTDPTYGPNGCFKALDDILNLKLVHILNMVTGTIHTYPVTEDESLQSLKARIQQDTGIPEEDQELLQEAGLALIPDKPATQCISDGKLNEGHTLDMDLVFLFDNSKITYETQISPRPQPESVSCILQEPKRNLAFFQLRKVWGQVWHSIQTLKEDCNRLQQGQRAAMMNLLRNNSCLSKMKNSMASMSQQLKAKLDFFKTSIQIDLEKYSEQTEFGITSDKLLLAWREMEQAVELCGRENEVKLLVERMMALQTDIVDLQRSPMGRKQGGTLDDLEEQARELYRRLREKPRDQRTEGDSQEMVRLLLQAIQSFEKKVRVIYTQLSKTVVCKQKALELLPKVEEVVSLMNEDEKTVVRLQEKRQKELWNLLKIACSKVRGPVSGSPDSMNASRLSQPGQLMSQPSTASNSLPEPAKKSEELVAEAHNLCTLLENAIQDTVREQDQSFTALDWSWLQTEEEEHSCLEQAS

[9] = target: T3, Inhibitor of nuclear factor kappa-B kinase subunit beta (Homo sapiens); details: at 1 µM
[10] = target: T4, Inhibitor of nuclear factor kappa-B kinase subunit epsilon (Homo sapiens) (UniProt Q14164); details: at 0.1 µM
T4 sequence (whole entry): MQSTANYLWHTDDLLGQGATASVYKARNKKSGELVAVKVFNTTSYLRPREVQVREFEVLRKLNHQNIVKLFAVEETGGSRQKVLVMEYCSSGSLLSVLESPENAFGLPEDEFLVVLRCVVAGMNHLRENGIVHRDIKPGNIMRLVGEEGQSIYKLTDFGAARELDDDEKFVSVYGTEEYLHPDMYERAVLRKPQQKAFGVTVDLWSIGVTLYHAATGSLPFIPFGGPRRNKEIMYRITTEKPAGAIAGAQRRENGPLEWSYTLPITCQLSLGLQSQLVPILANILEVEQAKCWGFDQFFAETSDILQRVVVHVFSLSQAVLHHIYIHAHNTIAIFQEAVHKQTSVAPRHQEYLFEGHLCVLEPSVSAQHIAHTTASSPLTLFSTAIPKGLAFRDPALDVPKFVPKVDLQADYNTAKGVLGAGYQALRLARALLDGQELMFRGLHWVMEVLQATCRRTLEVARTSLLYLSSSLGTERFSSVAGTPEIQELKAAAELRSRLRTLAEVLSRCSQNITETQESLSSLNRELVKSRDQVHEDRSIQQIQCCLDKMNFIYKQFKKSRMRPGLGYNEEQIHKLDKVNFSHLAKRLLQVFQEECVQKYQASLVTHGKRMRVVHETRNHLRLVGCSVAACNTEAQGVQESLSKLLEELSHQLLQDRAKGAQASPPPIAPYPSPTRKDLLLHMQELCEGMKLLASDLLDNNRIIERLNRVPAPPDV

[11] = target: T4, Inhibitor of nuclear factor kappa-B kinase subunit epsilon (Homo sapiens); details: at 1 µM
[12] = target: T5, Serine/threonine-protein kinase Nek1 (Homo sapiens) (UniProt Q96PY6); details: at 0.1 µM
T5 sequence (whole entry): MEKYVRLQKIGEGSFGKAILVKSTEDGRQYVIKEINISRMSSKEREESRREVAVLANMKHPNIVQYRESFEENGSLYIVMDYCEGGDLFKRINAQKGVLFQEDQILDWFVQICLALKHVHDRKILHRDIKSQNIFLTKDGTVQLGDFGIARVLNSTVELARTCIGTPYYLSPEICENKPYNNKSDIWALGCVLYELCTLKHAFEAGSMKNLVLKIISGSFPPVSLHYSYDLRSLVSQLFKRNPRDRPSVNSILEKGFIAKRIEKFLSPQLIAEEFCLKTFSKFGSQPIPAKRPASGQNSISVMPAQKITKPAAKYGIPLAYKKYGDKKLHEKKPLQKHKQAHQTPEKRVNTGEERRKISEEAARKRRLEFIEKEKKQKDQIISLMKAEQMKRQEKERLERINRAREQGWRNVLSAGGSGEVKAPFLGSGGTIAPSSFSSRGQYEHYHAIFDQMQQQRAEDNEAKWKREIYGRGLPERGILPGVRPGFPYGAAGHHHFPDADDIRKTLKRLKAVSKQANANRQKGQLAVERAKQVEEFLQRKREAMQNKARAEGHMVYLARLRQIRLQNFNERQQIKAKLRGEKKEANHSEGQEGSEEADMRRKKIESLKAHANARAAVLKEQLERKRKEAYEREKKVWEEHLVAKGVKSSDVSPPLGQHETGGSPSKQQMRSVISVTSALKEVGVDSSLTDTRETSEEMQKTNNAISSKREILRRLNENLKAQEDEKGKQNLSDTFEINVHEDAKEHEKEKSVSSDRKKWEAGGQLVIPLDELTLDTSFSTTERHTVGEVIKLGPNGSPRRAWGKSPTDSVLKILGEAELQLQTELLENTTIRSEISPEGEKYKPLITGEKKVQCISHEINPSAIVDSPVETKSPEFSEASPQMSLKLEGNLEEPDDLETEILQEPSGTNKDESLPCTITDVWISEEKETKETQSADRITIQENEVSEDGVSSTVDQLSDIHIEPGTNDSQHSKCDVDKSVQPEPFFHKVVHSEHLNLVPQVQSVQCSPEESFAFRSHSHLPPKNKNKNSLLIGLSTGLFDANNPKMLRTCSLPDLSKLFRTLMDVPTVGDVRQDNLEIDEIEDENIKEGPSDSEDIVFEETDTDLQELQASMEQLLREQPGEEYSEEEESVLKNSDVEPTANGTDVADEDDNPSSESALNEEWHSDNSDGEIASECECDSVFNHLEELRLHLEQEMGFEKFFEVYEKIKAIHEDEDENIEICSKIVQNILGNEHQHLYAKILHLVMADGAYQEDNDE

[13] = target: T5, Serine/threonine-protein kinase Nek1 (Homo sapiens); details: at 1 µM
[14] = target: T6, Serine/threonine-protein kinase Nek2 (Homo sapiens) (UniProt P51955); details: at 0.1 µM
T6 sequence (whole entry): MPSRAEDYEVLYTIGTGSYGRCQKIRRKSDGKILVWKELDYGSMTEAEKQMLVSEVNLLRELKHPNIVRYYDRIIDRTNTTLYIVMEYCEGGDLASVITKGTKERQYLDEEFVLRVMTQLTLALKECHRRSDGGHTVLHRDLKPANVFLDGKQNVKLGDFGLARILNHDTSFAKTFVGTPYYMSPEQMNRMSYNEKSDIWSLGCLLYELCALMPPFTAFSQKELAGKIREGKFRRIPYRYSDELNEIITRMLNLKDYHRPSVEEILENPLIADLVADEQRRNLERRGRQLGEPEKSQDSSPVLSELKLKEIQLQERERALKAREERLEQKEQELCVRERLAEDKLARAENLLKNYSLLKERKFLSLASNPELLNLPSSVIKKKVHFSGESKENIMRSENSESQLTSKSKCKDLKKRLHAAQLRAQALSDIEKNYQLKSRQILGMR

[15] = target: T6, Serine/threonine-protein kinase Nek2 (Homo sapiens); details: at 1 µM
[16] = target: Serine/threonine-protein kinase Nek6 (Homo sapiens) (UniProt Q9HC98); details: at 0.1 µM
Sequence of Serine/threonine-protein kinase Nek6 (Homo sapiens) (Q9HC98 whole entry): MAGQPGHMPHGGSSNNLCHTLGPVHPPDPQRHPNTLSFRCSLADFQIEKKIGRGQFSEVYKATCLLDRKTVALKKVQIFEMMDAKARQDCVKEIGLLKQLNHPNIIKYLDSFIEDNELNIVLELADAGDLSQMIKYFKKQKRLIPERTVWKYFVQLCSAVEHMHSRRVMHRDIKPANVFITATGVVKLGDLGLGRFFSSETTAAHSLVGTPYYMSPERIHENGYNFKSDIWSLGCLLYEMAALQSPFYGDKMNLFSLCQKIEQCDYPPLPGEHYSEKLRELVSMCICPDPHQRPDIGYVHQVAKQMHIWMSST

[17] = target: Serine/threonine-protein kinase Nek6 (Homo sapiens) (UniProt Q9HC98); details: at 1 µM
[18] = target: Serine/threonine-protein kinase Nek7 (Homo sapiens) (UniProt Q8TDX7); details: at 0.1 µM
Sequence of Serine/threonine-protein kinase Nek7 (Homo sapiens) (Q8TDX7 whole entry, looked up): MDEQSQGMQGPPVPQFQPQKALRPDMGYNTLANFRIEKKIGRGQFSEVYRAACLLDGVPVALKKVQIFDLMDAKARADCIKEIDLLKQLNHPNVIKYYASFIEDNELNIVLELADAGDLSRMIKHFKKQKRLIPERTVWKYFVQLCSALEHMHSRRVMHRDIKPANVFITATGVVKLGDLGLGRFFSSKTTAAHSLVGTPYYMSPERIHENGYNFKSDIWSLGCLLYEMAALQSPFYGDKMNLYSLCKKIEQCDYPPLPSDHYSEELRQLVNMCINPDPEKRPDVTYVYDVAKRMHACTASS

[19] = target: Serine/threonine-protein kinase Nek7 (Homo sapiens) (UniProt Q8TDX7); details: at 1 µM
[20] = target: T7, Serine/threonine-protein kinase Nek9 (Homo sapiens) (UniProt Q8TD19); details: at 0.1 µM;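 note: reported value is the mean percent inhibition of NEK9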
T7 sequence (whole entry): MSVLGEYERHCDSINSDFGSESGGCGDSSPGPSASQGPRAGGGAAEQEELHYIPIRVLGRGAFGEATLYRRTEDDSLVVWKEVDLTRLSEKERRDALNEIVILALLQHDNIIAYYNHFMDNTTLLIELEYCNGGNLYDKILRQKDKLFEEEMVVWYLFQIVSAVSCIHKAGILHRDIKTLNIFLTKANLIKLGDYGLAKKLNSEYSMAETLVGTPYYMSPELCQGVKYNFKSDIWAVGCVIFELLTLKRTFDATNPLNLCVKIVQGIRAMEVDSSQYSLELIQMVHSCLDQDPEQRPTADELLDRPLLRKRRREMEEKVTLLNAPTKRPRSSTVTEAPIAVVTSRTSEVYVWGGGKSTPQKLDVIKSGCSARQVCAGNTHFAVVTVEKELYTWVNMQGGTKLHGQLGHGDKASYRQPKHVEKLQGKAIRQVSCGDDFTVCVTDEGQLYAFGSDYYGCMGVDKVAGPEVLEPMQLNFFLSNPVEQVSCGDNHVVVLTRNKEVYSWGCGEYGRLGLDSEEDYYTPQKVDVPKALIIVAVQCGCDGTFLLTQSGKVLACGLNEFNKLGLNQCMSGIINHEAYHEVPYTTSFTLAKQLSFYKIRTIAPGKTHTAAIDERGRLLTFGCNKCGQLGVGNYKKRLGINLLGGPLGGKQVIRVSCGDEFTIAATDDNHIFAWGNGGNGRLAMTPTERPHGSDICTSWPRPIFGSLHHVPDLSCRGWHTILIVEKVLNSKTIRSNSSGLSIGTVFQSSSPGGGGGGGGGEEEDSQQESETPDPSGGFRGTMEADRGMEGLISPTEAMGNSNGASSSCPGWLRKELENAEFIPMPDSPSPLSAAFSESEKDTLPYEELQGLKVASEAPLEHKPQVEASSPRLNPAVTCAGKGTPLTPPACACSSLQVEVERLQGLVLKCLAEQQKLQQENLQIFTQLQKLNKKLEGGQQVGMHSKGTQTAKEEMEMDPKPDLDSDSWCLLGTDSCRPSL

Sequence of Sphingosine kinase 1 (Homo sapiens) (Q9NYA1 whole entry): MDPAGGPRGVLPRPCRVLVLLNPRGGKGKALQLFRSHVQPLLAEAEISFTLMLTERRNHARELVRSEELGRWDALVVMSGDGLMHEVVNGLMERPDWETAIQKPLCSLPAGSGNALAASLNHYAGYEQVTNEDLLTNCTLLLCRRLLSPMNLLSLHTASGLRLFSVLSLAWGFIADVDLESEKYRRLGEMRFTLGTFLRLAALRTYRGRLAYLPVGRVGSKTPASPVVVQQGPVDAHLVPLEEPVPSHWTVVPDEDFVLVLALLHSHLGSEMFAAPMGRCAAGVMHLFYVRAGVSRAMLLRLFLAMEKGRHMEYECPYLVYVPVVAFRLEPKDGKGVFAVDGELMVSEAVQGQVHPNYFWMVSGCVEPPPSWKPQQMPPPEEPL

Row | Structure (SMILES) | inhibition [1] [%] | inhibition [2] [%] | inhibition [3] [%] | inhibition [4] [%] | inhibition [5] [%] | inhibition [6] [%] | inhibition [7] [%] | inhibition [8] [%] | inhibition [9] [%] | inhibition [10] [%] | inhibition [11] [%] | inhibition [12] [%] | inhibition [13] [%] | inhibition [14] [%] | inhibition [15] [%] | inhibition [16] [%] | inhibition [17] [%] | inhibition [18] [%] | inhibition [19] [%] | inhibition [20] [%]
1 | O=C(Nc1ccc(Oc2ccc3[nH]c(NC(=O)c4ccco4)nc3c2)cc1)Nc1cc(C(F)(F)F)ccc1F | 6.73 | 0.7 | -0.32 | 0.08 | -0.44 | 0.68 | 5.25 | -0.61 | -1.89 | -0.79 | -0.41 | 0.66 | 0.27 | 0.32 | 0.28 | -0.01 | -0.32 | 0.83 | 0.99 | -0.1
2 | FC(F)(F)c1ccc(-c2nn3ncccc3c2-c2ccnc(Nc3ccc4c(c3)OCCO4)n2)cc1 | 0.29 | 3.37 | 4.75 | 8.02 | 19.8 | 1.17 | 0.75 | 0.04 | 2.22 | 1.97 | -1.52 | 4.77 | 2.05 | 1.11 | 1.32 | -1.63 | 1.37 | -5.04 | -5.62 | -5.79
